From PubChem BioAssay (NCI)
Compounds without any hit were thinned out: in the full panel of roughly 83,000, 20% have a hit.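 Negative percent growth values reflect cell death: -40 means 40% of the cells present at the start died, and -100 means all died.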 Unmarked numbers belong to inactive results. The source made the active and inactive calls. The calls were made as follows: active = growth percent below 10; inactive = the rest.

Columns and labels:
Test in all cases: NCI-60 one-dose screen, 48 h (100 = growth as untreated, 0 = no growth, -100 = all killed)
Conditions in all cases: 10 µM unless noted
T-47D breast = system: T-47D breast
BT-549 breast = system: BT-549 breast
MDA-MB-435 melanoma = system: MDA-MB-435 melanoma
SW-620 colon = system: SW-620 colon
MCF7 breast = system: MCF7 breast
HCT-116 colon = system: HCT-116 colon
HCC-2998 colon = system: HCC-2998 colon
KM12 colon = system: KM12 colon

Compound	growth (T-47D breast)	growth (BT-549 breast)	growth (MDA-MB-435 melanoma)	growth (SW-620 colon)	growth (MCF7 breast)	growth (HCT-116 colon)	growth (HCC-2998 colon)	growth (KM12 colon)
COC1NC(Cl)=C(C#N)C(C#N)(C#N)C1(C)C (stereo not drawn)	112%	97%	124%	95.9%	124%	108%	113%	111%
N/C(=N\O)c1ccncc1	102%	98.3%	100%	105%	97.2%	102%	95.8%	102%
O=c1oc2ccc3ccccc3c2cc1-c1ccnc2[nH]c(=S)[nH]c(=O)c12	103%	101%	106%	105%	96.8%	93.9%	101%	101%
CC(=O)c1cc(Nc2cc(C)nc(N)n2)cc(C(C)=O)c1	85.9%	98.7%	117%	92.2%	110%	97%	51.9%	97.3%
Ic1ccc(SSc2ccc(I)cc2)cc1	79.7%	41.5%	100%	106%	92.4%	83.7%	104%	82.2%
COc1ccc(-n2nnnc2-c2cn[nH]c2C(F)(F)F)cc1	77.8%	85.5%	98.1%	94.6%	111%	97%	78.9%	101%
CSC1=Nc2c(c(C)c(-c3ccccc3)n2CCCCl)C2=NC(=O)CN12	72.4%	61.2%	-31.4% (active)	44.4%	36.3%	26.7%	72.3%	26.1%
CCCC(=O)NNc1[nH]c(-c2ccc(OC)cc2)cc1C(=O)OCC	63.9%	99.4%	95.2%	95.5%	104%	109%	75.2%	98.9%
COc1ccc(/C=C/C(=O)/C=C/c2cc3ccccc3[nH]c2=O)cc1	57.1%	64.9%	13.6%	36.4%	14.5%	-30.8% (active)	96.7%	27.6%
Oc1ccc(Br)cc1/C=N/NC(=S)NC12CC3CC(CC(C3)C1)C2	-4.11% (active)	64.3%	18.6%	-24.8% (active)	-17.4% (active)	8.08% (active)	-8.19% (active)	-24.6% (active)
CCOc1ccccc1/C=N\N=C(N/N=C/c1ccccc1OCC)N/N=C/c1ccccc1OCC	16.1%	31.8%	13.4%	12.1%	3.52% (active)	13.1%	23.9%	10.7%
COc1cc(Cn2ccc3c2-c2oncc2CC3)cc(OC)c1	32.2%	32.9%	-37% (active)	18%	6.18% (active)	14.7%	61.6%	24.5%
COc1cc(/C=C/C(=O)/C=C(/C=C/c2ccc(OC(C)=O)c(OC)c2)OB(F)F)ccc1OC(C)=O	41.9%	37.3%	41%	17.5%	21.5%	6.64% (active)	100%	73.8%
Cc1cc(CSc2ccc(Cl)cc2)ccc1N	84.1%	55.6%	104%	126%	112%	101%	97.7%	70.7%
CC(C)(C)c1cc(C[P+](c2ccc(Cl)cc2)(c2ccc(Cl)cc2)c2ccc(Cl)cc2)cc(C(C)(C)C)c1O	56.1%	102%	84.7%	79.6%	65.1%	40.7%	107%	88.9%
CCOc1ccc2nc3ccc(Cl)cc3nc2c1	80.6%	90.7%	107%	91%	92.3%	88.1%	70.5%	94.5%
[N-]=[N+]=Nc1ncc(-c2ccc(C(F)(F)F)cc2)c(NC2CCCCCC2)n1	21.3% [100 µM]	45.4% [100 µM]	19.1% [100 µM]	27.2% [100 µM]	16.3% [100 µM]	16% [100 µM]	39.7% [100 µM]	–
COc1cc([C@@H]2c3cc4c(cc3[C@H](O)[C@H]3COC[C@@H]23)OCO4)cc(OC)c1OC	83.7%	90.6%	-12.4% (active)	54.4%	30.9%	66.7%	85.5%	49.5%
CCC1(CC)C(OC)NC(Br)=C(C#N)C1(C#N)C(N)=O (stereo not drawn)	113%	104%	107%	101%	110%	110%	121%	103%
COc1nc(OC)nc(-c2cc(-c3cc(OC)c(OC)c(OC)c3)no2)n1	103%	120%	111%	102%	93.7%	105%	112%	102%
CCn1cnc(C[C@H](NC(=O)[C@@H](NC(=O)Nc2cc(C(F)(F)F)cc(C(F)(F)F)c2)C(C)(C)C)C(=O)OC)c1	-58% [100 µM] (active)	-86.2% [100 µM] (active)	-90.7% [100 µM] (active)	-60% [100 µM] (active)	-62% [100 µM] (active)	-81% [100 µM] (active)	-89.3% [100 µM] (active)	–
O=C1C(=O)c2ccccc2C(O)=C1CCCc1ccc(C2CCCC2)cc1	59.8%	40.3%	42%	24.3%	33.3%	16.6%	36.7%	27.6%
Clc1ccc(I)c2ccccc12	96.8%	94.6%	108%	107%	95.8%	97.4%	107%	110%
C=CCC(CCC(CC=C)C(=O)OCC)C(=O)OCC (stereo not drawn)	105%	96.3%	104%	103%	89.6%	100%	113%	99.8%
O=C(NC(=S)NNC(=S)NNc1ccccc1)c1ccccc1	18.4%	49.5%	4.94% (active)	24.4%	8.12% (active)	24.3%	50.7%	59%
CC(Br)c1nc2ccccc2cc1C(N)=O (stereo not drawn)	95.7%	112%	112%	110%	84.9%	106%	102%	105%
C/C(=C\c1ccc2ccccc2c1)[N+](=O)[O-]	-52.8% (active)	64.4%	51.8%	-33.8% (active)	-50.9% (active)	-40.7% (active)	78.5%	56%
O=C(/C=C1\C(=O)N(Cc2ccc([N+](=O)[O-])cc2)c2ccccc21)c1ccc(OCCN2CCCCC2)cc1	-62.8% (active)	-80% (active)	22.5%	-78.7% (active)	-47.5% (active)	-91.2% (active)	42.1%	3.66% (active)
O=C(Nc1ccc(Cl)cn1)C1(c2ccccc2)CCCCC1	94.7%	98.4%	125%	96.6%	96.3%	117%	99.1%	101%
O=C(CN1CCN(c2cccc(Cl)c2)CC1)N1CCN(c2nnc(-c3ccc(Cl)cc3)c(-c3ccc(Cl)cc3)n2)CC1	50.1%	87.8%	72.3%	76.7%	55.4%	53.5%	83.6%	57.6%
